The list is not random: actives were taken first. Their share in the collection is about 11%.
AmpC inh no detg = inhibitors of E. coli AmpC beta-lactamase without detergent; AmpC nitrocefin hydrolysis, absorbance 480 nm, 0.0001% Triton; Potency, µM (top dose mostly 57.1 µM), hits mostly inhibitors; 0.52% of 330,000 active; P00811; further: nearly all actives have a fitted effect of over 20% in size
Target sequence (P00811 whole entry, looked up): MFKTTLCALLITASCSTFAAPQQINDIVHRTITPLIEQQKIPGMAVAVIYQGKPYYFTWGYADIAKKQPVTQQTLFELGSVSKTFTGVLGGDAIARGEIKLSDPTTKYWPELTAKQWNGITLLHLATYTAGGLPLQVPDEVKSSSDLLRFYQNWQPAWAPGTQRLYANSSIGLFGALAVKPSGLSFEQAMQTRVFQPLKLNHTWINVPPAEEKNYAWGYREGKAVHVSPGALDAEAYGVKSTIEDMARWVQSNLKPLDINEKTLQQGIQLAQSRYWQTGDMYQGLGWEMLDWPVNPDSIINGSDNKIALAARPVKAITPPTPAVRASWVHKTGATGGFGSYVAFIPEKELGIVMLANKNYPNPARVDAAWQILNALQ
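AmpC (5.3 nM in the dispensed reagent) in 20 mM phosphate pH 7.0 with 0.01% (detergent screen) or 0.0001% Triton X-100 was preincubated with compounds for 15 min at room temperature. Nitrocefin was then added from an 800 uM solution, and hydrolysis was followed at 480 nm.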
AMA1 RON2 block = inhibitors of Plasmodium falciparum AMA1-RON2 interaction. 0.2% of 360,000 active. AID 720542. AlphaScreen AMA1-biotinylated RON2 peptide binding. Potency, µM (series often up to 58.2 µM), most hits filed as inhibitors; further: nearly all actives have a fitted effect of over 45% in size
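AMA1 (3D7) with his tag at 25 nM final met compounds first, then biotinylated RON2 peptide at 25 nM; detection used donor plus acceptor beads, 10 µg/mL apiece, read by AlphaScreen after 30 min at room temperature.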
AmpC inh detg = AmpC beta-lactamase inhibition with detergent present | AmpC hydrolysis of nitrocefin, absorbance 480 nm, 0.01% Triton | P00811 | 0.041% of 370,000 active | Potency, µM (series often up to 114 µM), usual class: inhibitors; further: nearly all actives have a fitted effect of over 25% in size
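20 mM phosphate pH 7.0 + 0.01% (detergent screen) or 0.0001% Triton X-100; 5.3 nM AmpC reagent; cpd preinc 15 min RT; nitrocefin (800 uM stock) to start; A480 q20 s × 4 min; Activity was normalised to no-enzyme and no-compound control wells.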
Pf growth 48h = inhibits P. falciparum growth in the first generation, 48 h. P. falciparum luciferase growth in erythrocytes, 48 h. 5.9% of 310,000 active. Potency, µM (series often up to 28.7 µM), usual class: inhibitors
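Parasite viability was followed by luminescence of a genomically integrated firefly luciferase. Cultures held 0.1% parasitemia at 2% hematocrit (final), incubated under 5% CO2 at 37 C.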
HCV inhibitor = blocks hepatitis C virus. Huh7.5.1 HCVcc-Cre infection, luciferase reporter, 44 h. Potency, µM (titrated, usually from 41.8 µM), hits mostly inhibitors. 3.4% of 340,000 active. AID 651820
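Seed cells (1,000/well) for 4 h; treat with compound and infect with HCVcc-Cre, moi about 0.5. Incubate 44 h, then detect luciferase activity.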
Pf growth 96h = P. falciparum growth inhibition at 96 hour, primary screen for plastid delayed-death inhibitors; P. falciparum luciferase reporter growth, 96 h; Potency, µM (highest dose often 28.7 µM), most hits filed as inhibitors; 6.9% of 320,000 active; AID 504834
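Erythrocytes infected with luciferase-expressing P. falciparum were dispensed at 2% hematocrit and 0.05% parasitemia (final), then incubated with compounds 96 hours at 37 C in 5% CO2. Luminescence after detection reagent addition reported growth.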
Hits are given with their value; 0 = inactive; ? = inconclusive; - = no result shown; ! = a repeat was not active; [ ] = another dose, or the depositor's remark. The call rests on the fitted dose curve; in most records, active means well fitted curve in the direction sought with a large enough effect; inconclusive means small, poorly fitted or top-dose-only effect, or another doubt; inactive means no such curve, though single readings can be large; an effect the other way counts as inactive or inconclusive.

SMILES	AmpC inh no detg	AMA1 RON2 block	AmpC inh detg	Pf growth 48h	HCV inhibitor	Pf growth 96h
O=[N+]([O-])c1cccc(C2Nc3cccc4cccc(c34)N2)c1	0	0	0	4.1µM	0	0
COc1ccccc1N1CCN(/N=C/c2cccc(Cl)c2)CC1	0	14µM	0	0	?	?
O=C(COc1ccc(F)cc1)Nc1nnc(SCc2cc(=O)n3ccccc3n2)s1	-	-	0	-	-	-
Nc1ccc(-c2nc3ccccc3[nH]2)cc1	0	0	?	0	0	0
CC(C)C(=O)N1CCN(c2ccc(NC(=S)NC(=O)c3cc4ccccc4o3)cc2)CC1	0	0	0	0	0	5.22µM
COC(=O)c1ccccc1NC(=O)/C=C/c1cc(OC)c(OC)c(OC)c1	0	0	0	-	5µM	?
COc1ccc(-c2csc(Nc3cccnc3)n2)cc1	-	0	0	0	10µM	0
Cc1cccc(OCC(=O)OCc2cc(=O)n3nc(-c4cccs4)sc3n2)c1	-	-	0	-	-	-
COc1ccc(-c2noc(-c3ccc(NCc4ccco4)c([N+](=O)[O-])c3)n2)cc1	-	-	0	-	-	-
CCC(C)Nc1c([N+](=O)[O-])cc(C)cc1[N+](=O)[O-] (centres undefined)	0	16µM	0	0	0	0
Cc1cccn2c(=O)c(/C=C(\C#N)C(=O)NCc3ccco3)c(N3CCCCC3)nc12	0	0	0	?	0	2.9µM
O=C(Nc1ccccc1N1CCOCC1)c1cc2c(s1)CCCCC2	0	0	0	0	0	0
C=C1CCC2C(C)(C)[C@@H](O)CC[C@@]2(C)[C@@H]1COc1ccc2ccc(=O)oc2c1 (some centres undefined)	0	0	0	11.7µM	?	5.22µM
C(#Cc1ccc(C#CCN2CCCC2)cc1)CN1CCCC1	0	0	0	0	?	?
C=CCn1c(O)c(N=NC(=S)Nc2ccc(OC)cc2)c2ccccc21	0	0	0	10µM	?	0
CC(CNC(=O)c1cccnc1)NC(=O)c1cccnc1 (centres undefined)	-	-	-	0	-	0
CCOC(=O)c1ccccc1NC(=O)CN(c1ccccc1OC)S(=O)(=O)c1ccc(C)cc1	-	-	0	-	-	-
Cc1c(Cl)cccc1NC(=O)CN1CCN(CCO)CC1	0	0	0	0	0	0
Cn1c(C(=O)NCC2CCCO2)cc2c(=O)[nH]c3ccccc3c21 (centres undefined)	0	0	0	0	0	?
C=CCN1C(=O)CS/C1=C(\C#N)S(=O)(=O)c1ccc(C)cc1	14µM	0	0	?	0	0
CCC(C)Oc1ccc(C(=O)Nc2ccc(CN3CCOCC3)cc2)cc1 (centres undefined)	0	0	0	?	25.1µM	?
Cc1cc(Nc2ccc(Cl)cc2)n2cnnc2n1	-	-	0	-	-	-
COc1cccc(C2CC(C(F)(F)F)n3ncc(C(=O)NC(C)(C)C)c3N2)c1 (centres undefined)	0	0	0	0	0	?
CCOc1ccc(N(CC(=O)Nc2ccccc2OCC)S(=O)(=O)c2c(C)noc2C)cc1	0	0	0	?	11µM	12µM
COc1ccccc1CNc1nc(-c2ccco2)nn1S(=O)(=O)c1ccc2ccccc2c1	-	-	0	-	-	-
SMILES	AmpC inh no detg	AMA1 RON2 block	AmpC inh detg	Pf growth 48h	HCV inhibitor	Pf growth 96h
Brc1cc(Br)c2nc3c(cc2c1)CCC3	0	0	0	0	10µM	0
O=C(NCCc1ccccc1Cl)c1ccc2c(c1)nc1n2CCCCC1	-	-	0	-	-	-
COc1cc([N+](=O)[O-])ccc1NC(=O)Nn1cnnc1	0	0	0	0	0	13µM
O=C(Cn1c(=O)n(Cc2ccco2)c(=O)c2sc3ccccc3c21)Nc1ccccc1C(F)(F)F	-	-	0	-	-	-
C=CCN1C(=O)C(CC(C)C)NC1=S (centres undefined)	-	-	-	0	-	0.54µM!
Cc1ccc(S(=O)(=O)C(CNC(=O)COc2ccccc2)c2cccs2)cc1 (centres undefined)	-	-	0	-	-	-
COc1ccc(NC(=O)CN2C(=O)CC(c3ccc(C)c(C)c3)=Nc3ccccc32)cc1OC	-	-	0	-	-	-
CCOC(=O)C1CCN(Cc2ccc(O)c3ncccc23)CC1	0	9.5µM	0	10µM	10µM	0
CCCOc1ccc(C(=O)Nc2nc(C)c(Cc3ccc4c(c3)OCO4)s2)cc1	0	0	0	10µM	3.5µM	?
C=C(C)Cn1c(SCC(=O)c2ccc(OC)cc2)nc2sc3c(c2c1=O)CCCC3	-	-	0	-	-	-
N#Cc1cc(Oc2cccc3cccnc23)c(-n2nnc3ccccc32)cc1C#N	0	0	0	1.9µM	?	0
CC1(c2ccc3ccccc3c2)NC(=O)N(CC(=O)N2CCC(C(N)=O)CC2)C1=O (centres undefined)	0	?	?	0	0	0
C#C[C@]1(OC(C)=O)CC[C@H]2[C@@H]3CCC4=C/C(=N/O)CC[C@@H]4[C@H]3CC[C@@]21CC	-	-	-	0	-	0.95µM
NC(=S)Cc1ccc(Cl)cc1Cl	0	0	0	0	0	0
COc1cccc(NC(=O)c2oc3ccccc3c2NC(=O)c2ccc(F)c(F)c2)c1	-	-	0	-	-	-
CCOC(=O)c1cccc(NC(=O)N2CC=C(c3c[nH]c4ccccc34)CC2)c1	-	-	0	-	-	-
Cc1c(Cl)cccc1NC(=S)NCCc1ccc(Cl)cc1	0	0	0	?	10µM	?
O=C(Nc1cccc(C(F)(F)F)c1)c1cc2nc(-c3ccc4c(c3)OCO4)cc(C(F)(F)F)n2n1	-	-	0	-	-	-
CCn1cc(C(=O)N2CCN(c3cc(Cl)ccc3C)CC2)c(=O)c2cc(S(=O)(=O)N3CCOCC3)ccc21	-	-	0	-	-	-
Cc1cc(N(CCO)Cc2ccccc2)n2nc(-c3ccc(C(C)(C)C)cc3)nc2n1	-	-	0	-	-	-
CC(=O)c1cc(-c2ccc(F)cc2)n(CCC(=O)NCc2ccc(C)cc2)c1C	-	-	0	-	-	-
CCOCCCNC(=O)C1CCCN(Cc2nc(-c3ccc(CC)cc3)oc2C)C1 (centres undefined)	-	-	0	-	-	-
Cc1ccc(S(=O)(=O)c2nc(S(C)(=O)=O)sc2N2CCC(C(N)=O)CC2)cc1	0	0	0	?	0	8.28µM
Cc1ccc(N2CC(NC(=O)C3CCCCC3)CC2=O)cc1 (centres undefined)	-	-	0	-	-	-
CCOC(=O)c1sc(=S)n(-c2cc(F)ccc2F)c1N	0	0	0	0	0	0
CC(C)C(NC(=O)c1ccco1)C(=O)NCC(c1ccco1)N1CCCCC1 (centres undefined)	0	0	0	?	0	2.1µM

Compound activity (PubChem BioAssay)
